# In the supplement of paper PMC8728848:
# The sample as a whole holds a higher share of the strongest signals than the screen did.
# B1: Latrophilin-3 (Homo sapiens), Q9HAR2 (protein)
# chain: MWPSQLLIFMMLLAPIIHAFSRAPIPMAVVRRELSCESYPIELRCPGTDVIMIESANYGRTDDKICDSDPAQMENIRCYLPDAYKIMSQRCNNRTQCAVVAGPDVFPDPCPGTYKYLEVQYECVPYKVEQKVFLCPGLLKGVYQSEHLFESDHQSGAWCKDPLQASDKIYYMPWTPYRTDTLTEYSSKDDFIAGRPTTTYKLPHRVDGTGFVVYDGALFFNKERTRNIVKFDLRTRIKSGEAIIANANYHDTSPYRWGGKSDIDLAVDENGLWVIYATEQNNGKIVISQLNPYTLRIEGTWDTAYDKRSASNAFMICGILYVVKSVYEDDDNEATGNKIDYIYNTDQSKDSLVDVPFPNSYQYIAAVDYNPRDNLLYVWNNYHVVKYSLDFGPLDSRSGQAHHGQVSYISPPIHLDSELERPSVKDISTTGPLGMGSTTTSTTLRTTTLSPGRSTTPSVSGRRNRSTSTPSPAVEVLDDMTTHLPSASSQIPALEESCEAVEAREIMWFKTRQGQIAKQPCPAGTIGVSTYLCLAPDGIWDPQGPDLSNCSSPWVNHITQKLKSGETAANIARELAEQTRNHLNAGDITYSVRAMDQLVGLLDVQLRNLTPGGKDSAARSLNKAMVETVNNLLQPQALNAWRDLTTSDQLRAATMLLHTVEESAFVLADNLLKTDIVRENTDNIKLEVARLSTEGNLEDLKFPENMGHGSTIQLSANTLKQNGRNGEIRVAFVLYNNLGPYLSTENASMKLGTEALSTNHSVIVNSPVITAAINKEFSNKVYLADPVVFTVKHIKQSEENFNPNCSFWSYSKRTMTGYWSTQGCRLLTTNKTHTTCSCNHLTNFAVLMAHVEVKHSDAVHDLLLDVITWVGILLSLVCLLICIFTFCFFRGLQSDRNTIHKNLCISLFVAELLFLIGINRTDQPIACAVFAALLHFFFLAAFTWMFLEGVQLYIMLVEVFESEHSRRKYFYLVGYGMPALIVAVSAAVDYRSYGTDKVCWLRLDTYFIWSFIGPATLIIMLNVIFLGIALYKMFHHTAILKPESGCLDNIKSWVIGAIALLCLLGLTWAFGLMYINESTVIMAYLFTIFNSLQGMFIFIFHCVLQKKVRKEYGKCLRTHCCSGKSTESSIGSGKTSGSRTPGRYSTGSQSRIRRMWNDTVRKQSESSFITGDINSSASLNREGLLNNARDTSVMDTLPLNGNHGNSYSIASGEYLSNCVQIIDRGYNHNETALEKKILKELTSNYIPSYLNNHERSSEQNRNLMNKLVNNLGSGREDDAIVLDDATSFNHEESLGLELIHEESDAPLLPPRVYSTENHQPHHYTRRRIPQDHSESFFPLLTNEHTEDLQSPHRDSLYTSMPTLAGVAATESVTTSTQTEPPPAKCGDAEDVYYKSMPNLGSRNHVHQLHTYYQLGRGSSDGFIVPPNKDGTPPEGSSKGPAHLVTSL
# Key:
# Test in all cases: glycan array binding signal (z-score within array); higher = stronger binding
# Conditions in all cases: glycan notation: IUPAC condensed, linker removed
# [1] = target: Gal3S(b1-4)[Fuc(a1-3)]Glc6S
# Outline: (§1)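 Negative Z-scores can be read as non-binding. The Z-score is calculated within each array and then averaged across arrays of one protein sequence at different concentrations or buffers and across linkers. Arrays, 3228 in all, were curated from the Consortium for Functional Glycomics database and kept only where the protein sequence was available.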
# Gal6S(b1-3)GlcNAc = target: Gal6S(b1-3)GlcNAc
# Outline: as §1
# [2] = target: GalNAc(a1-3)GalNAc(b1-3)Gal(a1-4)Gal(b1-4)Glc
# Outline: as §1
# GalNAc4S6S(b1-4)GlcNAc = target: GalNAc4S6S(b1-4)GlcNAc
# Outline: as §1
# GalNAc6S(b1-4)GlcNAc = target: GalNAc6S(b1-4)GlcNAc
# Outline: as §1
# Glc(a1-4)Glc = target: Glc(a1-4)Glc
# Outline: as §1
# [3] = target: GlcNAc(a1-4)Gal(b1-4)GlcNAc(b1-3)Gal(b1-4)[Fuc(a1-3)]GlcNAc(b1-3)Gal(b1-4)[Fuc(a1-3)]GlcNAc
# Outline: as §1
# [4] = target: GlcNAc(b1-2)Gal(b1-3)GalNAc
# Outline: as §1
# [5] = target: GlcNAc(b1-2)[GlcNAc(b1-4)]Man(a1-3)[GlcNAc(b1-2)Man(a1-6)]Man(b1-4)GlcNAc(b1-4)GlcNAc
# Outline: as §1
# [6] = target: GlcNAc(b1-2)[GlcNAc(b1-6)]Man(a1-6)[GlcNAc(b1-2)Man(a1-3)][GlcNAc(b1-4)]Man(b1-4)GlcNAc(b1-4)GlcNAc
# Outline: as §1
# [7] = target: GlcNAc(b1-4)GlcNAc(b1-4)GlcNAc(b1-4)GlcNAc(b1-4)GlcNAc
# Outline: as §1
# [8] = target: Man(a1-2)Man(a1-3)[Man(a1-2)Man(a1-6)]Man
# Outline: as §1
# [9] = target: Man(a1-2)Man(a1-3)[Man(a1-2)Man(a1-6)]Man(a1-6)[Man(a1-2)Man(a1-2)Man(a1-3)]Man
# Outline: as §1
# [10] = target: Man(a1-2)Man(a1-3)[Man(a1-2)Man(a1-6)]Man(a1-6)[Man(a1-2)Man(a1-2)Man(a1-3)]Man(b1-4)GlcNAc(b1-4)GlcNAc
# Outline: as §1
# [11] = target: Neu5Ac(a2-3)Gal(b1-3)[Fuc(a1-4)]GlcNAc(b1-3)Gal(b1-3)[Fuc(a1-4)]GlcNAc
# Outline: as §1
# [12] = target: Neu5Ac(a2-3)Gal(b1-4)GlcNAc(b1-2)Man(a1-3)[GlcNAc(b1-2)Man(b1-4)GlcNAc(b1-2)Man(a1-6)]Man(b1-4)GlcNAc(b1-4)GlcNAc
# Outline: as §1
# [13] = target: Neu5Ac(a2-3)Gal(b1-4)GlcNAc(b1-3)GalNAc
# Outline: as §1
# [14] = target: Neu5Ac(a2-3)Gal(b1-4)[Fuc(a1-3)]GlcNAc(b1-3)GalNAc
# Outline: as §1
# [15] = target: Neu5Ac(a2-3)GalNAc(b1-4)GlcNAc
# Outline: as §1
# [16] = target: Neu5Ac(a2-3)[Neu5Ac(a2-6)]GalNAc
# Outline: as §1
# Neu5Ac(a2-6)Gal(b1-4)Glc = target: Neu5Ac(a2-6)Gal(b1-4)Glc
# Outline: as §1
# [17] = target: Neu5Ac(a2-8)Neu5Ac(a2-8)Neu5Ac(a2-3)[GalNAc(b1-4)]Gal(b1-4)Glc
# Outline: as §1
# [18] = target: Neu5Ac9Ac(a2-6)Gal(b1-4)GlcNAc
# Outline: as §1
binder,measurement,setting,value
B1,glycan array binding signal (z-score),[1],-0.622
same,glycan array binding signal (z-score),Gal6S(b1-3)GlcNAc,0.183
same,glycan array binding signal (z-score),[2],-1.16
same,glycan array binding signal (z-score),GalNAc4S6S(b1-4)GlcNAc,1.42
same,glycan array binding signal (z-score),GalNAc6S(b1-4)GlcNAc,3.81
same,glycan array binding signal (z-score),Glc(a1-4)Glc,-0.053
same,glycan array binding signal (z-score),[3],2.21
same,glycan array binding signal (z-score),[4],1.25
same,glycan array binding signal (z-score),[5],0.886
same,glycan array binding signal (z-score),[6],-0.448
same,glycan array binding signal (z-score),[7],0.111
same,glycan array binding signal (z-score),[8],-1.71
same,glycan array binding signal (z-score),[9],0.047
same,glycan array binding signal (z-score),[10],1.12
same,glycan array binding signal (z-score),[11],6.27
same,glycan array binding signal (z-score),[12],0.035
same,glycan array binding signal (z-score),[13],0.708
same,glycan array binding signal (z-score),[14],3.18
same,glycan array binding signal (z-score),[15],-0.972
same,glycan array binding signal (z-score),[16],-1.4
same,glycan array binding signal (z-score),Neu5Ac(a2-6)Gal(b1-4)Glc,1.15
same,glycan array binding signal (z-score),[17],-1.01
same,glycan array binding signal (z-score),[18],-0.383
